Screening results from PubChem BioAssay.
Compounds with a hit are over-represented: about 1.4% of the library has one in this group of screens.
PrPC surface inh = inhibitors of human cell surface prion protein PrPC; P04156; TR-FRET read-out; inhibition, % at 13.8 µM; 0.43% of 370,000 active; AID 720596; in the data active means inhibition above about 24%; further: 0% = median of the test wells and 100% = reference compound wells
PrP UTR inh = inhibition of PrP 5' UTR reporter expression. cell-based PrP 5' UTR mRNA reporter, plate reader. inhibition, % (no concentration beside the values). 0.35% of 340,000 active. AID 488862; in the data active means inhibition above about 52%; further: 0 = median of the neutral control wells
SSB-PriA inh = blocks PriA binding to SSB C-terminal tail; inhibition, % at 33 µM; 0.6% of 430,000 active; AlphaScreen SSBct-PriA binding, biotinylated peptide; in the data active means inhibition mostly above about 37%, no sharp cut-off; inactive means mostly below about 20%;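 further: plate controls were negative control peptide for no effect and reference peptide for full effect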
FadD28 FP inh = blocks FadD28 binding to the bisubstrate probe; fluorescence polarization; inhibition, % at 12.5 µM; 0.22% of 360,000 active; AID 588549; in the data active means inhibition above about 8.5%, passing the limit was not always enough
Vc quorum ag = induces V. cholerae light production without autoinducers | V. cholerae BH1578 lux reporter, luminescence, 6 h | activation, % at 18.7 µM | 0.16% of 350,000 active; in the data active means activation mostly above about 9.7%, no sharp cut-off
* hit, by the source's call; ! = not confirmed by another sample.

What do the screens show for `CCOC(=O)c1sc(NC(=O)Nc2ccc(Cl)cc2)cc1C`?
PrPC surface inh: 7; PrP UTR inh: -51; SSB-PriA inh: -7; FadD28 FP inh: 25*; Vc quorum ag: inactive

What do the screens show for `O=C(O)c1cc(-c2ccc(/C=N/Nc3ccc(Cl)cc3)o2)ccc1Cl`?
PrPC surface inh: 10; PrP UTR inh: -3; FadD28 FP inh: 15*; Vc quorum ag: -9

How did CCCC(C)C(=O)Nc1nc(C)c(-c2csc(Nc3cc(OC)ccc3OC)n2)s1 (stereo unspecified) do in these assays?
PrPC surface inh: -1; PrP UTR inh: 2; SSB-PriA inh: 47*; FadD28 FP inh: 1; Vc quorum ag: inactive

Results for CSc1nsc2nc(=O)c(C=C3C(C)=Nc4ccccc43)c(N)n12 ?
SSB-PriA inh: 6

How did O=C1CSC(=S)N1/N=C/c1ccc(O)c(O)c1O do in these assays?
FadD28 FP inh: 9.4*; Vc quorum ag: 4

How did CCOC(=O)c1nc(Nc2ccc(Nc3ccccc3)cc2)c2ccccc2n1 do in these assays?
PrPC surface inh: -10; PrP UTR inh: -5; SSB-PriA inh: 47*; FadD28 FP inh: -1

How did O=C(CN1CCCc2ccccc21)N/N=C/c1ccccc1 do in these assays?
PrPC surface inh: -4; PrP UTR inh: -61; FadD28 FP inh: -1; Vc quorum ag: 0

Results for Cc1cc(O)c(CN(C)C)c2c1C(=O)/C(=C/c1ccco1)O2 ?
PrPC surface inh: -4; PrP UTR inh: 0; SSB-PriA inh: 0; FadD28 FP inh: -4; Vc quorum ag: inactive

Results for COc1ccc(Nc2nc(NC(C)(C)C)nc(N3CCCC3)n2)c(OC)c1 ?
PrPC surface inh: 5; PrP UTR inh: -11; SSB-PriA inh: 44*; FadD28 FP inh: 0; Vc quorum ag: inactive

How did C/C=C/c1ccc(OCC(O)CN2CCN(c3cccc(Cl)c3)CC2)c(OC)c1 (stereo unspecified) do in these assays?
SSB-PriA inh: 36*

What do the screens show for `CC(=NNC(=O)C1CC1)c1ccccc1O`?
SSB-PriA inh: -8

How did CO[C@@]1(CNC(=O)c2cc(C3CC3)on2)CCSC1 do in these assays?
SSB-PriA inh: -9

Results for CCOc1ccccc1NC(=O)CSc1ccc(-c2ccccn2)nn1 ?
SSB-PriA inh: 116*

What do the screens show for `COc1cc(N=Nc2ccc(C)cc2S(N)(=O)=O)c(C)cc1N`?
PrPC surface inh: -20; PrP UTR inh: -9; SSB-PriA inh: 48*; FadD28 FP inh: 2; Vc quorum ag: inactive

How did O=C(Cn1c(=O)oc2cc(S(=O)(=O)N3CCCC3)ccc21)Nc1cccc(C(F)(F)F)c1 do in these assays?
PrPC surface inh: 10; PrP UTR inh: -7; SSB-PriA inh: -4; FadD28 FP inh: 11*; Vc quorum ag: inactive

Results for CS(=O)(=O)Nc1cnn([C@H]2CCOC2)c1 ?
SSB-PriA inh: -8

What do the screens show for `COCCN1CCCc2ccc(NC(=O)c3ccc(C(C)(C)C)cc3)cc21`?
SSB-PriA inh: 29

What do the screens show for `Cc1ccc(-n2nc3cc(C)c(NC(=S)NC(=O)/C=C/c4ccco4)cc3n2)cc1`?
PrPC surface inh: 18; PrP UTR inh: -26; SSB-PriA inh: -5; FadD28 FP inh: -1; Vc quorum ag: 0

How did COc1ccc(N=Nc2cc(C)c(O)c(CN3CCCCC3)c2)cc1 do in these assays?
PrPC surface inh: -3; PrP UTR inh: -23; SSB-PriA inh: 54*; FadD28 FP inh: -2; Vc quorum ag: inactive

What do the screens show for `S=C(Nc1ccc2nccnc2c1)N1CCOCC1`?
PrPC surface inh: -4; PrP UTR inh: -66; SSB-PriA inh: 71*; FadD28 FP inh: -1; Vc quorum ag: 0

How did CCCN1CCCc2cc(CCNC(=O)CC(C)(C)C)ccc21 do in these assays?
SSB-PriA inh: 58*

How did CC[C@@H](C(=O)[C@@H](C)[C@@H](O)[C@H](C)[C@@H]1O[C@@H]([C@@H](CC)C(=O)O)CC[C@@H]1C)[C@H]1O[C@]2(C=C[C@@H](O)[C@]3(CC[C@@](C)([C@H]4CC[C@](O)(CC)[C@H](C)O4)O3)O2)[C@H](C)C[C@@H]1C do in these assays?
PrPC surface inh: 70*; PrP UTR inh: 0; SSB-PriA inh: 1; FadD28 FP inh: -3; Vc quorum ag: inactive

What do the screens show for `CCN1CCCc2cc(CCNC(=O)C(=O)NCCOC)ccc21`?
SSB-PriA inh: 68*

How did Cc1ccc(C=NNC(=O)c2cc3c(ccc4ccccc43)o2)o1 do in these assays?
SSB-PriA inh: -3

How did CS(=O)(=O)c1ccc2nc(N(Cc3cccnc3)C(=O)c3ccc4ccccc4c3)sc2c1 do in these assays?
SSB-PriA inh: 2

Results for O=C1c2ccccc2C(=O)c2c(O)c(O)cc(O)c21 ?
PrPC surface inh: -27; PrP UTR inh: 1; SSB-PriA inh: 22; FadD28 FP inh: 47*; Vc quorum ag: -3

What do the screens show for `COc1cccc(NC(=O)Nc2nc(SC(C)(C)C)ns2)c1`?
PrPC surface inh: 9; PrP UTR inh: -40; SSB-PriA inh: -16; FadD28 FP inh: 21*; Vc quorum ag: 0

How did Cc1nc(N2CCCC2)nc(C)c1NC(=O)COc1ccccc1 do in these assays?
SSB-PriA inh: -9

How did O=C(CSc1n[nH]c(-c2ccccn2)n1)Nc1ccc(F)cc1 do in these assays?
PrPC surface inh: 1; PrP UTR inh: 12; SSB-PriA inh: 82*; FadD28 FP inh: -2; Vc quorum ag: 0

How did O=C(NCCCn1nc(-c2cccs2)ccc1=O)c1ccc(C(F)(F)F)cc1 do in these assays?
SSB-PriA inh: -11

What do the screens show for `CN1NC(C(=O)Nc2nc(-c3ccccn3)cs2)=CCC1=O`?
SSB-PriA inh: 124*

What do the screens show for `CC(C)C[C@@H]1NC(=O)[C@H](C(C)C)NC(=O)c2cc([N+](=O)[O-])cc(I)c2NCC[C@@H](C(N)=O)NC1=O`?
SSB-PriA inh: -12

Results for COc1cc(OC)nc(Oc2ccccc2C=NO)n1 ?
SSB-PriA inh: -10

What do the screens show for `Cc1ccccc1Oc1ccc2noc3c2c1C(=O)c1ccccc1-3`?
SSB-PriA inh: 4

What do the screens show for `C=CCn1c(O)c(CN2CCN(Cc3ccccc3)CC2)c(C)c(C#N)c1=O`?
PrPC surface inh: 2; PrP UTR inh: -27; SSB-PriA inh: -2; FadD28 FP inh: 2; Vc quorum ag: 17*

How did Cc1cn2c(N)c(C=C3C=C(Cl)C(=O)C(Cl)=C3)c(=O)nc2s1 do in these assays?
PrPC surface inh: 3; PrP UTR inh: -34; SSB-PriA inh: -16; FadD28 FP inh: 15*; Vc quorum ag: -1

How did COCCN1CCCc2ccc(NS(=O)(=O)Cc3cccc(C)c3)cc21 do in these assays?
SSB-PriA inh: 40*

Results for CC(C)N(C)S(=O)(=O)c1ccc(C(=O)N(Cc2cccnc2)c2nc3c(Cl)cccc3s2)cc1 ?
SSB-PriA inh: -41

What do the screens show for `O=C(Nc1ccccc1Cc1nc(-c2cccnc2)no1)c1ccco1`?
SSB-PriA inh: -9

How did O=S(=O)(Nc1cnn(C2CCOC2)c1)C1CC1 (stereo unspecified) do in these assays?
SSB-PriA inh: -20

What do the screens show for `CCOC(=O)C1=C(C)NC(C)=C(C(=O)OCC)C1c1ccc(OC)cc1`?
PrPC surface inh: 15; PrP UTR inh: 9; SSB-PriA inh: -13; FadD28 FP inh: -3; Vc quorum ag: 0

Results for Cc1ccc(OCc2nc(C#N)c(N3CCC(C(N)=O)CC3)o2)cc1 ?
SSB-PriA inh: 56*

Results for Cc1cc(C)c2nc(N(CCN(C)C)C(=O)c3ccc4ccccc4c3)sc2c1 ?
PrPC surface inh: -6; PrP UTR inh: -6; SSB-PriA inh: 38*!; FadD28 FP inh: -5; Vc quorum ag: inactive

What do the screens show for `CCOC(=O)C(C)Sc1nc(-c2ccccn2)ncc1OC` (stereo unspecified)?
PrPC surface inh: 5; PrP UTR inh: -11; SSB-PriA inh: 90*; FadD28 FP inh: -6; Vc quorum ag: -2

Results for COc1ccccc1NC(=O)CSc1ccc(-c2ccncc2)nn1 ?
SSB-PriA inh: 18

Results for CC(=O)c1c(C)nc2ccc(Br)cc2c1-c1ccccc1 ?
PrPC surface inh: 4; PrP UTR inh: -5; SSB-PriA inh: -18; FadD28 FP inh: 0; Vc quorum ag: 0

How did C=C1C(=O)C23CCC4C(C)(C(=O)OC)CCCC4(C)C2CCC1(O)C3 (stereo unspecified) do in these assays?
PrPC surface inh: 86*; PrP UTR inh: -22; SSB-PriA inh: -4; FadD28 FP inh: -2; Vc quorum ag: inactive

Results for CCOc1cc(/C=C2/NC(=O)N(CC(=O)Nc3cccc(C)c3)C2=O)ccc1O ?
PrPC surface inh: -19; PrP UTR inh: -9; SSB-PriA inh: -11; FadD28 FP inh: 16*; Vc quorum ag: 2
